Reference: paper PMC7819943, “Rice protein-binding microarrays: a tool to detect cis-acting elements near promoter regions in rice”
Over roughly 35,000 sequences, “fluorescence intensity (a.u.)” has its median near 10,000; the highest 2% begin near 52,000. This is one part of a sample in which the highest values are shown more often than they occur.

Biological target: T1, OsWOX13 (Oryza sativa, UniProt Q5QMM3 1-267)
T1 sequence: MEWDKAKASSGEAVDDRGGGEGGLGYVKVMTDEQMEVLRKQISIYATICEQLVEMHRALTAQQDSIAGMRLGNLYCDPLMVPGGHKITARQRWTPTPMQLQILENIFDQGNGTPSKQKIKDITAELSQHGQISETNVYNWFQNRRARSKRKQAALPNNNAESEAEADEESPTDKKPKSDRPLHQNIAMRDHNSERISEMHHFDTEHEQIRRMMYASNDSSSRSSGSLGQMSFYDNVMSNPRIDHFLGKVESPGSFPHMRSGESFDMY
Test: protein-binding microarray (RPBM); PBS, 2% BSA, 51.3 ng/ul salmon testes DNA, 50 uM zinc acetate, 200 nM TF, 25 C, 1 h; high values mean tight binding
Details: protein: recombinant; tags: N-terminal polyhistidine and DsRed monomer fusion (pET32a); label: CyDye5-dUTP incorporated in the synthesized complementary strand; 3' TTTTT single-stranded linker to array surface; dsDNA, one strand shown
Outline: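 Transcription factors were made in E. coli BL21-CodonPlus as N-terminal fusions to a polyhistidine tag and DsRed, then purified on Ni–NTA. After primer extension with Cy5-dUTP and blocking with 2% BSA, a custom Agilent array was exposed for 1 h at 25 °C to 200 nM protein in PBS, 2% BSA, salmon testes DNA and 50 µM zinc acetate. Washed arrays were scanned on an Axon 4000B, and the binding signal is per-feature fluorescence intensity in arbitrary units.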

First: AAATGAGATGACAATGATGATGATGATGGTTTCATCACCCCGGAGTCACCTAGTGCAG
Second: CATCAATCATGATTGAAGATGATTCAAGGTTGAGAGGACCCGGAGTCACCTAGTGCAG
The binding signal of the first is lower: 4620 fluorescence intensity (a.u.) for the first, 53900 fluorescence intensity (a.u.) for the second.

Going from “CTGATTAACTCTTCAATCAAATCCCTAACTTGAGTGCATGCGGAGTCACCTAGTGCAG” to “ATGCAGTAATTAATCAATTAACTAATTAACTCACCCCATGCGGAGTCACCTAGTGCAG”, the binding signal falls from 57200 fluorescence intensity (a.u.) to 47800 fluorescence intensity (a.u.).

First: TCACATTCTTGCATGATTGAACACTCCCTTTCATCCCTCACGGAGTCACCTAGTGCAG
Second: TGCCTTTGATTAATGTCATGATGTCACATGCTGAGATTCACGGAGTCACCTAGTGCAG
The binding signal of the first is higher: 18900 fluorescence intensity (a.u.) for the first, 11900 fluorescence intensity (a.u.) for the second.

First: GAGGCCAATCAGGTTGATGATGAAGAGGATGATTTCAGCGCGGAGTCACCTAGTGCAG
Second: CTTGATGATTAATCAATTCAATCTTGGCTGTCATGAGAGGCGGAGTCACCTAGTGCAG
The binding signal of the first is lower: 18200 fluorescence intensity (a.u.) for the first, 62000 fluorescence intensity (a.u.) for the second.

Compared with “TACAATCACATTCAATTTGAAAAGAGAAGATGGCTCTTGGCGGAGTCACCTAGTGCAG”, “ATTTAGACAGGTTCCAACCTCCTTGATAACAGTTAAAACCCGGAGTCACCTAGTGCAG” is lower in binding signal: 9800 fluorescence intensity (a.u.) for the first, 7950 fluorescence intensity (a.u.) for the second.

First: TTTTAGGTTAATTACTTCTATTGGTCAACTCAATATGCAGCGGAGTCACCTAGTGCAG
Second: TGACTCTTATTTAACGACTGATTGTTGTCAAGATAATGAACGGAGTCACCTAGTGCAG
The binding signal of the first is higher: 5660 fluorescence intensity (a.u.) for the first, 3770 fluorescence intensity (a.u.) for the second.

Going from “CGTACAATATTAATTAAAGTGTTTAAGAAACAGAGACTAGCGGAGTCACCTAGTGCAG” to “AAGGAAAATTAATAGCATACAGGCATGCATTTACGTACTTCGGAGTCACCTAGTGCAG”, the binding signal rises from 3740 fluorescence intensity (a.u.) to 5500 fluorescence intensity (a.u.).

Going from “CCATGTGATTGACGATGCTCTTATTAACTTCTAACTTGACCGGAGTCACCTAGTGCAG” to “GCTGACGTAGATAATCTTATGCTTTCAAATTTTACGATAGCGGAGTCACCTAGTGCAG”, the binding signal falls from 47000 fluorescence intensity (a.u.) to 5670 fluorescence intensity (a.u.).

Compared with “ACTTTCTGTCAATTAGCCATTAGGTCAGTAGCCCAAAGTCCGGAGTCACCTAGTGCAG”, “CTGATGATTAGATTTATCATGCTTCCGCGCTTCAAAAGGGCGGAGTCACCTAGTGCAG” is higher in binding signal: 24300 fluorescence intensity (a.u.) for the first, 53400 fluorescence intensity (a.u.) for the second.

First: TCTGCTTAAAAGGATGATTAAATTTTAGATTAAAGTGGCGCGGAGTCACCTAGTGCAG
Second: TTCATGATATCAATTTATGAGCATCAAAAGATTACCATGCCGGAGTCACCTAGTGCAG
The binding signal of the first is higher: 10200 fluorescence intensity (a.u.) for the first, 6980 fluorescence intensity (a.u.) for the second.

Compared with “TCAGATTAGTTGACTAGCAAGCTACTCCTAGTACAGGTTACGGAGTCACCTAGTGCAG”, “TAATTATTGACTAATATATTAATTAATATAATGTAATTTACGGAGTCACCTAGTGCAG” is higher in binding signal: 6290 fluorescence intensity (a.u.) for the first, 22700 fluorescence intensity (a.u.) for the second.

Compared with “TGTTTATAACTGTAATGACATATAAGCACCACATAGGGGCCGGAGTCACCTAGTGCAG”, “CAGCCCTTAATTGAATTTGGCCCAGCTAGTTCCCGGGCCCCGGAGTCACCTAGTGCAG” is higher in binding signal: 5560 fluorescence intensity (a.u.) for the first, 30600 fluorescence intensity (a.u.) for the second.

Going from “ATAAATGATTGGAGGATTTGTTGTGACTTTTCCACAATGTCGGAGTCACCTAGTGCAG” to “GTTGATTGGGTAAATCATATGATCGTAATGTATTGTGAATCGGAGTCACCTAGTGCAG”, the binding signal rises from 58200 fluorescence intensity (a.u.) to 64600 fluorescence intensity (a.u.).

Compared with “CTAATTAATTTGTTCCCTTAATTGGCACTTTGAATCTAAGCGGAGTCACCTAGTGCAG”, “ACAATTTGATTGCTTCCTTTCAACATTGTGGTTGGTGATCCGGAGTCACCTAGTGCAG” is lower in binding signal: 58300 fluorescence intensity (a.u.) for the first, 30500 fluorescence intensity (a.u.) for the second.

Compared with “GATTAATCCAATTGACTTTGATGAGGATGTGCCACTATTTCGGAGTCACCTAGTGCAG”, “GTATTGTGATTTGTGAATCAGTGAATATGTGAATGTGATTCGGAGTCACCTAGTGCAG” is higher in binding signal: 6820 fluorescence intensity (a.u.) for the first, 13200 fluorescence intensity (a.u.) for the second.

Going from “CCTTTTAATTGAAAAGCTCCTTATTGGCTTCCCACCTAAGCGGAGTCACCTAGTGCAG” to “ATGTGTAAATTGAATTAATGGAGTTGGTTGTGAAATCGTTCGGAGTCACCTAGTGCAG”, the binding signal falls from 46900 fluorescence intensity (a.u.) to 25300 fluorescence intensity (a.u.).

First: TTGTAAATGACTGATTTGGATGTGAATTAATCGTTGTTGTCGGAGTCACCTAGTGCAG
Second: AGTTTTCTGTTCAATGATTTGGTTGAATCAAATTGTTCCTCGGAGTCACCTAGTGCAG
The binding signal of the first is higher: 28400 fluorescence intensity (a.u.) for the first, 4400 fluorescence intensity (a.u.) for the second.

Compared with “GGTGATTTGATTCAAATTCAATCCGATCCTTTGTTGGTTTCGGAGTCACCTAGTGCAG”, “GACTGGGAGGATGAGGGGTGGGTGGGTGTGGCTGCTTCTGCGGAGTCACCTAGTGCAG” is lower in binding signal: 53400 fluorescence intensity (a.u.) for the first, 4110 fluorescence intensity (a.u.) for the second.

Going from “CGATCTAATTGTGAATCCTCTACCCTAGAGGACCTCCTATCGGAGTCACCTAGTGCAG” to “AGTTTTAGCCTAAATTGGGTAAATTATATTTTAACCGTAACGGAGTCACCTAGTGCAG”, the binding signal rises from 4020 fluorescence intensity (a.u.) to 11600 fluorescence intensity (a.u.).

Going from “TCAGTAACATTATTGGTTAAATTTTAAATTTTGAATAGGCCGGAGTCACCTAGTGCAG” to “AATTGTTTGATTGAAATTAATGTACTCTTGAATGGATAAACGGAGTCACCTAGTGCAG”, the binding signal rises from 5870 fluorescence intensity (a.u.) to 32600 fluorescence intensity (a.u.).

First: GCTGACTAATTATGTAACAGGGGTCAAACAAGTAGGTGGACGGAGTCACCTAGTGCAG
Second: GGTAGAAATAAGGATTGATTGAGATTCACCTACCTTTTCTCGGAGTCACCTAGTGCAG
The binding signal of the first is lower: 20400 fluorescence intensity (a.u.) for the first, 37500 fluorescence intensity (a.u.) for the second.
